The list is not random: actives were taken first. Their share in the collection is about 12%.
Cycloheximide cs = affects cycloheximide protein synthesis inhibition readout, counter-screen | 300,000 compounds, 12% hits | cell reporter, cycloheximide protein synthesis inhibition counterscreen | max response, %; in the data active means max response mostly above about 13%, no sharp cut-off; inactive means mostly below about 14%; further: read at 38.3 µM for the half of the compounds with a filed dose
Sm TGR block = inhibitors of Schistosoma mansoni thioredoxin glutathione reductase; Q962Y6; purified TGR, DTNB reduction, TNB absorbance 405 nm; Potency, µM (top dose mostly 114 µM), most hits filed as inhibitors; 360,000 compounds, 3% hits; AID 485364; active means well fitted inhibition curve with a large enough effect; inconclusive means small, poorly fitted or top-dose-only effect; inactive means no such curve, though single readings can be large or run the other way; further: nearly all actives have a fitted effect of over 60% in size
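Kinetic colorimetric format: TGR-catalysed, NADPH-driven DTNB reduction monitored via TNB absorbance. Enzyme dispensed at 20 nM; compound exposure 15 min at room temperature before reaction start.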
Shiga inhibitor = Shiga toxin inhibition. Vero cells, Shiga toxin protein synthesis inhibition reporter. inhibition, % at 38.7 µM. 290,000 compounds, 9.2% hits; in the data active means inhibition mostly above about 28%, no sharp cut-off; inactive means mostly below about 43%
FMDV antiviral = antivirals against foot and mouth disease virus; FMDV antiviral cell-based qHTS; Potency, µM (doses to about 57.9 µM), usual class: inhibitors; 410,000 compounds, 1.2% hits; AID 1159524; calls by dose curve; tested in HEK293T cells; further: read-out not given here; nearly all actives have a fitted effect of over 45% in size
Of the large screens only hits and unclear results are named; the others gave an inactive call.

Cc1cccc(N2C(=O)SC(N(C)c3ccccc3)C2=O)c1 (centres undefined)	none
CCOc1ccc2nc(N3CCCC(C(=O)Nc4cc(Cl)c(OC)cc4OC)C3)sc2c1 (centres undefined)	none (no result: Cycloheximide cs, Shiga inhibitor)
O=C1CC(N(O)c2ccccc2)C(=O)N1c1ccc(Cl)c(Cl)c1 (centres undefined)	Cycloheximide cs 10, Sm TGR block inconclusive
COc1ccc(C(=O)C2CCCN(Cc3cnc(C)s3)C2)cc1OC (centres undefined)	none
COc1ccc(-n2nc(C(=O)NCC(=O)N3CCCC(C)C3)c3ccccc3c2=O)cc1Cl (centres undefined)	Cycloheximide cs 16.7, Shiga inhibitor 35.5
O=C(CCN1C(=O)C2C3CCC(C3)C2C1=O)Nc1ccc([N+](=O)[O-])cc1 (centres undefined)	none
CC(C)C(NC(=O)c1ccccn1)c1nnc2n1CCN(Cc1ccc3ccccc3c1)CC2 (centres undefined)	none (no result: Cycloheximide cs, Sm TGR block, Shiga inhibitor)
CCN1CCN(c2cc3c(nn2)Oc2ccccc2N3C)CC1	Cycloheximide cs 49, Shiga inhibitor 52
COc1ccc(C(CC(=O)Nc2ccc(C(C)=O)cc2)N2Cc3ccccc3C2=O)cc1 (centres undefined)	none (no result: Cycloheximide cs, Shiga inhibitor)
COc1ccc(OC)c(N(C)S(=O)(=O)c2ccc3c(c2)NC(=O)CC(=O)N3)c1	none (no result: Cycloheximide cs, Shiga inhibitor)
CC(C)NOC(=O)c1ccc(Cl)cc1	Cycloheximide cs 46
O=C(Cc1nc2ccccc2[nH]1)c1cccc([N+](=O)[O-])c1	Cycloheximide cs 37.5, Shiga inhibitor 70.0
CCCCCCNC(=O)c1cc(-c2ccco2)nc2ccccc12	Sm TGR block 3.2µM
CC(Sc1nnc(-c2ccco2)o1)C(=O)NCCC1=CCCCC1 (centres undefined)	Sm TGR block 45µM
C=CCN1C(=O)NC(=O)/C(=C/c2cc3c4c(c2)CCCN4CCC3)C1=O	Sm TGR block 8.91µM
Cc1ccc(C)c(N2CCN(C(=O)C3CCCN(S(=O)(=O)c4ccc5c(c4)oc(=O)n5C)C3)CC2)c1 (centres undefined)	FMDV antiviral 15.8µM (no result: Cycloheximide cs, Shiga inhibitor)
Cc1cc(N)c(NC2=CC(=O)CC(C)(C)C2)cc1C	Cycloheximide cs 62.1, Shiga inhibitor 91.0
O=C(Nc1cc(C(F)(F)F)ccc1Cl)c1cc(-c2ccc3c(c2)OCCO3)on1	none (no result: Cycloheximide cs, Shiga inhibitor)
Nc1c(Cl)ncnc1N/N=C/c1ccc(O)cc1	Cycloheximide cs 26, Sm TGR block inconclusive, Shiga inhibitor 47
O=C(O)C1CC=CC2CCN(C3CC3)C(=O)C21 (centres undefined)	none (no result: Sm TGR block, FMDV antiviral)
COc1ccc(-c2nnc3n2N=C(c2c(OC)cccc2OC)CS3)cc1OC	none (no result: Sm TGR block, FMDV antiviral)
COCCn1cc(C(=O)NCc2ccco2)c2c3ccccc3n(C)c2c1=O	none
Brc1ccc(-c2csc(N3CCCCC3)n2)cc1	none (no result: Cycloheximide cs, Shiga inhibitor, FMDV antiviral)
CSc1nnc(C)c(=O)n1COC(=O)c1cc(Cl)ccc1[N+](=O)[O-]	Sm TGR block 22µM
CCc1cccc(C)c1NC(=O)CO/N=C(\C)c1cc2ccccc2o1	FMDV antiviral inconclusive
CC(=O)Nc1ccc(C(=O)N2CCCC(n3cc(C(=O)NCC(C)C)nn3)C2)cc1 (centres undefined)	none (no result: Cycloheximide cs, Sm TGR block, Shiga inhibitor)
Cc1cc(C)n(-c2nc(-c3ccccc3)cs2)n1	Shiga inhibitor 112
Cc1ccc(NC(=S)N2CCCC2)cc1Cl	none
Cc1nc2ccc3nc(NC(=O)c4ccco4)sc3c2s1	none (no result: Cycloheximide cs, Sm TGR block, Shiga inhibitor)
O=C(NC(=S)Nc1ccccc1O)c1ccc(-c2ccc(Cl)cc2)o1	none
CC(=O)c1ccc(-n2c(CCC(=O)O)ccc2-c2cccs2)cc1	Sm TGR block 0.891µM
C/C(=N\NC(=O)c1ccccc1)c1ccccc1F	Cycloheximide cs 25.6, Shiga inhibitor 86.6
CCOc1ccc(NC(=S)N2CCCC2)cc1	Sm TGR block inconclusive
O=C1CCCC/C1=C/Nc1ccc2c(c1)OCO2	Cycloheximide cs 30.5, Shiga inhibitor 109.4
COc1cc(OC)c(NC(=O)CCCn2nc(C)c3c(C)n(-c4ccccc4)nc3c2=O)cc1Cl	FMDV antiviral inconclusive (no result: Cycloheximide cs, Shiga inhibitor)
O=C(NCCc1ccccc1)C1CCC(=O)N(Cc2cccc(C(F)(F)F)c2)C1 (centres undefined)	Sm TGR block 89.1µM
Cc1ccccc1NC(=O)CSc1nc2c(oc3ccccc32)c(=O)n1-c1ccccc1F	none (no result: Cycloheximide cs, Shiga inhibitor)
Cc1ccc(CNC(=O)Cn2ccn(-c3ccc(F)cc3)c(=O)c2=O)cc1	none (no result: Cycloheximide cs, Shiga inhibitor)
Cc1cnc(NC(=O)Nc2ccc(Cl)cc2)s1	Cycloheximide cs 57, Shiga inhibitor 153
Cc1cc(C)c2c(c1)[C@@H]1C=CC[C@@H]1[C@H](c1ccc(S(=O)(=O)N3CCOCC3)cc1)N2	Sm TGR block 2.8µM
COC(=O)C(N)Cc1ccc(O)c(O)c1 (centres undefined)	Sm TGR block 7.9µM
CC(=O)N1N=C(c2ccco2)CC1c1ccc(Cl)o1 (centres undefined)	Sm TGR block inconclusive
Cc1cc(-c2ccco2)n(-c2ccccc2)n1	Sm TGR block 3.98µM
CN(C)c1cccc(C(=O)NCc2ccccc2Cl)c1	Cycloheximide cs 19
C=CCNC(=O)C1CC2Cn3c(nc4cc5ccccc5cc43)C2N1C (centres undefined)	Cycloheximide cs 41, Shiga inhibitor 38
Cc1cc(-c2ccc(C)c(S(=O)(=O)NCc3cccs3)c2)on1	none (no result: Cycloheximide cs, Shiga inhibitor)
O=C(Nc1nc2ccccc2[nH]1)c1cccs1	Cycloheximide cs 37.4, Shiga inhibitor 75.0
Cn1c(-c2ccc(CN3CCCCC3)o2)nc2ccccc21	Cycloheximide cs 25.6, Sm TGR block inconclusive, Shiga inhibitor 84.0
COc1cccc(NS(=O)(=O)c2ccc3c(c2)C2C=CCC2C(c2ccc(C(=O)O)cc2)N3)c1 (centres undefined)	Sm TGR block inconclusive
COc1ccc(C(=O)Nc2ccc3nc(C)c(C)nc3c2)cc1	Cycloheximide cs 39.0, Shiga inhibitor 129.3
O=C(NC1CCC(n2cc(C(=O)NC3CC3)nn2)CC1)C(=O)c1ccccc1 (centres undefined)	none (no result: Cycloheximide cs, Sm TGR block, Shiga inhibitor)
O=C(O)CSC1CC(=O)N(c2ccc(Cl)c(Cl)c2)C1=O (centres undefined)	Sm TGR block 18µM
Cc1csc(NC(=O)Nc2ccc(Cl)cc2)n1	Cycloheximide cs 48, Shiga inhibitor 62
CC(C)(C)C(=O)Nc1nnc(SCc2cccc(F)c2)s1	Cycloheximide cs 53, Shiga inhibitor 91
COC(=O)c1cc(C(=O)Nc2cc(C)ccn2)cc([N+](=O)[O-])c1	Shiga inhibitor 34.9
CC(=O)c1ccc(NS(=O)(=O)c2cc(-c3cc(C)no3)ccc2C)cc1	none (no result: Cycloheximide cs, Shiga inhibitor)
Cc1ccc(C(=O)Nc2nc3ccccc3[nH]2)cc1	FMDV antiviral 11.2µM
CN1CCN(c2ncc3ncc(=O)n(C[C@H]4CCCO4)c3n2)CC1	none (no result: Cycloheximide cs, Sm TGR block, Shiga inhibitor)
Oc1ccc(/C=N/Nc2nccnc2Cl)cc1	Cycloheximide cs 21
Cc1ccc(C(=O)Cc2nc3ccccc3[nH]2)cc1	Cycloheximide cs 35.8, Shiga inhibitor 64.5
COc1ccccc1C(=O)C1CCCN(C(=O)CCC(=O)c2ccccc2)C1 (centres undefined)	Cycloheximide cs 12
CC(=O)C1C(=O)c2c(cccc2[N+](=O)[O-])C1=Nc1ccc(S(N)(=O)=O)cc1 (centres undefined)	Cycloheximide cs 30, Sm TGR block inconclusive
CC1=C(C(=O)OC2CCCCCC2)C(c2cccc(Cl)c2)CC(=O)N1 (centres undefined)	none (no result: Cycloheximide cs, Shiga inhibitor)
CCN(Cc1ccccc1)C(=O)c1c(C)oc2ncn(C)c(=O)c12	none (no result: Cycloheximide cs, Shiga inhibitor)
Fc1ccccc1COc1ccc(Br)cc1CNCc1ccncc1	FMDV antiviral 32µM
O=C(CC(SCCO)c1ccc2c(c1)OCO2)c1ccco1 (centres undefined)	Cycloheximide cs 48, Shiga inhibitor 123
CC(C)Cn1cnc2sc3c(c2c1=N)CCCC3	none
C[C@@H](C(=O)NC1CCCCC1)N1C(=O)N2CCc3c([nH]c4ccccc34)[C@@]2(C)C1=O	FMDV antiviral inconclusive
